TROY NFkB inh – inhibitors of TROY-dependent NF-kB signaling. Q293 LMP1-TROYcd NF-kB luciferase reporter, 4 h. inhibition, % at 10 µM. 360,000 compounds, 0.98% hits. AID 1347056;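 active means compounds whose plate-normalised and pattern-corrected inhibition of the luciferase reporter signal at the single screening dose is 50% or more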
EWS-Fli inh – inhibitors of EWS/Fli oncoprotein transcriptional activity; inhibition, % at 12.6 µM; AID 651661; A673 NR0B1-luciferase reporter, viability-normalised; 350,000 compounds, 0.67% hits;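 active means mean inhibition of at least 50% after viability correction, with every replicate also passing that limit; inconclusive means mean reaches 50% but only one of two replicates passes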;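 further: firefly luciferase signal divided by Alamar Blue viability fluorescence both relative to DMSO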
LGR2 inh – Drosophila LGR2 receptor signaling inhibition | HEK293 LGR2, CRE-luciferase, bursicon-stimulated, 4 h | inhibition, % at 9.99 µM | 380,000 compounds, 0.35% hits | AID 720647;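 active means drop in luminescence signal, shown as inhibition above about 50% in the replicate tests, limit read from the data, passing the limit was not always enough; inconclusive means probably only some replicates passing the limit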;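 further: agonist challenge used bursicon conditioned medium at about half maximal strength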
TWEAK-Fn14 inh – TWEAK-Fn14 signaling inhibition | TWEAK-stimulated Fn14 reporter cells, luciferase luminescence, 8 h | inhibition, % at 10 µM | 360,000 compounds, 2% hits; in the data active means inhibition above about 50%
PAX8 inh HTS – PAX8 transcriptional activity inhibition. RMG-I TPO-luciferase reporter, SteadyGlo, 24 h. 360,000 compounds, 1.2% hits. inhibition, % at 12.6 µM. AID 652154;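 active means mean replicate inhibition at least 60% with every replicate also reaching 60%; inconclusive means only one of the two criteria is met; inactive means mean below 60% and not all replicates reaching 60%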;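 further: luciferase light reporting Pax8 driven TPO promoter activity; plate controls were median of neutral control wells for no effect and mitoxantrone controls for full effect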
LMP1 NFkB inh – inhibitors of Epstein-Barr LMP1-induced NF-kappaB reporter. LMP1-induced NF-kappaB luciferase reporter cells, luminescence. inhibition, % at 12.5 µM. 350,000 compounds, 0.69% hits. AID 504558; in the data active means inhibition above about 41%; inconclusive means no clear call, values can overlap the other calls;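 further: 0% = neutral control wells and 100% = reference inhibitor control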
Starred values were filed as active, the others as inactive; ? = inconclusive; nt = no result shown; ! = repeats disagree. In the library only some 3.2% were active in any assay of this set; here they are far more common.

SMILES | TROY NFkB inh | EWS-Fli inh | LGR2 inh | TWEAK-Fn14 inh | PAX8 inh HTS | LMP1 NFkB inh
O=C1CC(NC23CC4CC(CC(C4)C2)C3)C(=O)N1c1ccc2c(c1)OCO2 (stereo not given) | 56* | nt | -8 | 33 | nt | -4
Brc1ccc2c(c1)C(C1=NCCN1)c1ccccc1CS2 (stereo not given) | -4 | 58* | 2 | 11 | 11 | -5
CCS(=O)(=O)Nc1ccc2c(c1)C(=O)N(C)C[C@@H](OC)[C@@H](C)CN(C(=O)C1CC1)[C@@H](C)CO2 | nt | 9 | -1 | nt | -4 | nt
COc1ccc(S(=O)(=O)Nc2ccc3c(c2)C(=O)N([C@H](C)CO)C[C@H](C)[C@@H](CN(C)S(=O)(=O)c2ccc(Cl)cc2)OCCCC[C@H](C)O3)cc1 | nt | 5 | 6 | nt | 78* | nt
CC(=O)Nc1ccc(-c2ccnc3c2CC(C(=O)NCc2ccccc2)O3)cc1 (stereo not given) | 7 | 51* | -28 | 48 | 92* | nt
COc1ccccc1-c1ccc([C@@H]2[C@H](C#N)N[C@@H]2CO)cc1 | nt | 1 | -9 | nt | 1 | nt
CS(=O)(=O)N1CC2(C1)[C@@H](c1ccccc1)[C@H](CO)N2Cc1ccccn1 | nt | 0 | -5 | nt | -5 | nt
CCOc1ccc(-c2c(C(=O)N/N=C/c3c[nH]c4ccccc34)nnn2-c2nonc2N)cc1 | 6 | nt | 19 | 58* | 31 | -13
Cc1ccc(-c2ccc3c(c2)O[C@H](CN(C)C(=O)C2CC2)[C@@H](C)CN([C@H](C)CO)S3(=O)=O)cc1 | nt | -22 | -12 | nt | nt | nt
CCOc1ccc(Cl)cc1C1=CC(=O)C[C@H](c2ccc(OC)cc2)C1 | 16 | 60* | 13 | -9 | 22 | 18
CSc1oc(-c2ccc(F)cc2)nc1S(=O)(=O)c1ccc(F)cc1 | 9 | 10 | 16 | 14 | -15 | 89*
C[C@H](CO)N1C[C@H](C)[C@H](CN(C)Cc2ccc(Cl)c(Cl)c2)OCCCC[C@H](C)Oc2ccc(NC(=O)Nc3ccccc3)cc2C1=O | nt | -4 | 10 | nt | 100* | nt
C[C@@H]1CN([C@H](C)CO)C(=O)c2cc(NS(=O)(=O)c3ccc(Cl)cc3)ccc2O[C@@H](C)CCCCO[C@H]1CN(C)C(=O)Nc1ccc(C(F)(F)F)cc1 | nt | 33 | 4 | nt | 102* | nt
c1ccc2c(c1)[nH]c1c(N3CCC4(CC3)OCCO4)ncnc12 | 9 | nt | nt | 21 | nt | 22
CCCN(CC(=O)Nc1ccccc1C)C(=O)COc1c(C)cccc1C | -18 | -5 | -21 | 9 | -5 | 7
CCCC#Cc1ccc([C@@H]2[C@@H](CO)N3CCCCN(S(=O)(=O)c4ccccc4F)C[C@@H]23)cc1 | nt | 0 | -2 | nt | -2 | nt
CCOC(=O)N1CCC(NC(=O)c2ccc3c(c2)N=C(C)c2c(C)ccc(C)c2S3)CC1 | 20 | 44 | 7 | 4 | 96* | 12
CC1=NN(c2ccccc2)C(=O)C1N=Nc1cccc(O)c1 (stereo not given) | -1 | -56 | -39 | 25 | -68 | 1
Oc1ccc(C[C@H]2CN([C@@H](Cc3ccccc3)CN3CCC[C@@H]3CN3C(=S)NC[C@@H]3Cc3ccccc3)C(=S)N2CC2CCCCC2)cc1 | 10 | 8 | 9 | 9 | 13 | nt
CCOC(=O)Cc1ccc(NC(=O)c2ccc(C(C)(C)C)cc2)cc1 | -5 | nt | nt | 25 | nt | 5
NC(=O)c1cccc(-c2cnc(N)c(C(=O)c3cccnc3)n2)c1 | 51* | nt | nt | 84* | nt | 17
O=C(/C=C/c1cccc([N+](=O)[O-])c1)NCCSCc1ccc(Cl)cc1 | 16 | 58* | 9 | 1 | 2 | 4
COc1ccc2nc3oc(C(=O)NC4CCN(Cc5ccccc5)CC4)cc3cc2c1 | -15 | nt | nt | 53* | nt | 0
COC(=O)C1=COC(C)C2CN3CCc4c([nH]c5ccccc45)C3CC12 (stereo not given) | 7 | -5 | nt | 4 | nt | 14
Cc1ccc(NC2=CC(=O)C(=O)c3ccccc32)c(C)c1 | 74* | 33 | 37 | 75* | 27 | 1
SMILES | TROY NFkB inh | EWS-Fli inh | LGR2 inh | TWEAK-Fn14 inh | PAX8 inh HTS | LMP1 NFkB inh
CC(=O)Nc1cccc(-c2cc(NC(C)=O)c3ncc(-c4cccc(C(C)=O)c4)n3c2)c1 | 20 | -2 | nt | 14 | 11 | nt
C[C@H](CO)N1C[C@H](C)[C@H](CN(C)C(=O)C2CC2)Oc2cc(C#CCN(C)C)ccc2S1(=O)=O | nt | -14 | 6 | nt | nt | nt
C(=N\NC1=Nc2cccc3cccc1c23)/c1ccccn1 | 19 | 1 | -91 | 63* | -5 | -16
COc1ccc(NC(=O)Cc2ccc(Cl)c(Cl)c2)cn1 | -36 | -1 | 14 | -1 | -7 | -5
CS(=O)(=O)c1nc(S(=O)(=O)c2ccc(Cl)cc2)c(N2CCOCC2)s1 | 8 | 17 | 5 | 49 | 12 | 8
C[C@@H]1CN([C@@H](C)CO)C(=O)c2cc(NC(=O)Cc3ccccc3)ccc2O[C@H]1CN(C)C | nt | 1 | 6 | nt | 0 | nt
O=C(CCN1C(=O)/C(=C/c2cccs2)SC1=S)Nc1cccc(O)c1 | 54* | 3 | -8 | 6 | 9 | -1
Cc1ccc(S(=O)(=O)N(C)C[C@H]2Oc3ccc(NS(=O)(=O)c4cn(C)cn4)cc3CC(=O)N([C@H](C)CO)C[C@H]2C)cc1 | nt | 8 | -10 | nt | -1 | nt
COc1ccc([C@H]2CC(=O)C=C(c3c(OC)cccc3OC)C2)cc1 | 8 | 63* | -7 | -2 | 11 | -6
CC(=O)NC(=C(Cl)Cl)S(=O)(=O)c1ccccc1 | -6 | -5 | 26 | 33 | 18 | -96
CCOC(=O)c1sc2nc3c(cc2c1N)COC(C(C)C)C3 (stereo not given) | 66* | nt | nt | 85* | nt | -7
COc1ccc(C(=O)c2sc(Nc3ccccc3)nc2N)cc1OC | 30 | 14 | 19 | 54* | 11 | 8
CO[C@@H]1CN(C)C(=O)c2ccc(NC(=O)c3cnccn3)cc2OC[C@@H](C)N(C(=O)C2CC2)C[C@@H]1C | nt | -2 | 10 | nt | -10 | nt
O=C(Nc1ccc(N2CCOCC2)cc1)c1cnsn1 | 72* | nt | nt | 95* | nt | 77*
CCc1ccc(Nc2n[n+](-c3ccccc3)c(-c3c(Cl)cccc3Cl)s2)cc1 | 59* | 40 | 44 | 52* | 101* | 44*
CC(=O)O[C@H]1C(=O)[C@@]2(C)C([C@H](OC(=O)c3ccccc3)[C@]3(O)C[C@H](OC(=O)[C@H](O)[C@@H](NC(=O)c4ccccc4)c4ccccc4)C(C)=C1C3(C)C)[C@]1(OC(C)=O)CO[C@@H]1C[C@H]2O (stereo not given in full) | 6 | 55* | 7 | 37 | nt | 0

Compound activity (PubChem BioAssay)
